In PubChem BioAssay:
Where “and” joins values, the source holds several entries; their conditions need not be identical. Identical values can stand only once.

Assay: binders of probe aFSTL3 on microarray, primary screen, stem cell growth factor project, biochemical, small-molecule microarray, fluorescence 635/667 (AID 1064);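 further: measures binding of the biotinylated anti-FSTL3 antibody to printed compounds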
Settings: higher = more signal

Row | SMILES | composite z-score
1 | CCCNC(=O)OC[C@H]1O[C@H](CCON=C(C)CCC(=O)OC[C@H]2O[C@H](C#Cc3ccccc3)C=C[C@@H]2Oc2ccc(C)cc2)C=C[C@@H]1Oc1ccc(OC)cc1 | 0.0836
2 | C=CCN(CCCC)C(=O)C1N(C(C)(C)CO)C(=O)C2C(C(=O)O)C3C=CC21O3 (stereo not given) | 0.501 and 0.858
3 | C=C[C@@H](C)[C@H](O)c1ccc(O)c2ccccc12 | -0.0835 and 0.0226
4 | C=CCN(Cc1ccccc1)C(=O)C1N(C(C)(C)CO)C(=O)C2C(C(=O)O)C3C=CC21O3 (stereo not given) | 0.666 and 0.391
5 | C=CC[C@H](O)c1ccc(OCCO)cc1 | 0.857 and 0.327
6 | C=CCN(C(=O)C(c1cccs1)N(C(=O)/C=C\C(=O)O)c1ccc(CCO)cc1)c1ccc(OC)cc1 (stereo not given) | 0.862 and 1.92
7 | C=CC[C@@H](O)c1ccc(OCCO)cc1 | 0.137 and 0.75
8 | C=CCN(C(=O)C1N(CCCCCCO)C(=O)C2C(C(=O)O)C3C=CC21O3)c1ccc(OC)cc1 (stereo not given) | 0.859 and 1.23
9 | COC(=O)C1=C(C)N(Cc2ccccc2)C2=C(C(=O)c3ccccc3)[C@H](c3ccccc3)[C@@](O)(C(=O)OC)C(=O)N2[C@@H]1c1ccccc1 | -0.195 and -0.325
10 | Cc1ccc(S(=O)(=O)N[C@H]2COC(=O)[C@@H](C)COC(=O)[C@H](C)NC(=O)CC=C[C@H]2C)cc1 | -0.574

Assay: binders from COS7 lysate, DM2A8 probe, primary screen, torsin A project, cell lysate, small-molecule microarray, fluorescence 635/667 (AID 1065)
Settings: higher = more signal, COS7 lysate expressing mutant human TOR1A

Row | SMILES | composite z-score
11 | C=CCN(CCCC)C(=O)C1N(c2ccc(CCO)cc2)C(=O)C2C(C(=O)O)C3C=CC21O3 (stereo not given) | -1.1 and -1.66
12 | COC(=O)C1=C(C)N(Cc2ccccc2)C2=C3C(=O)N(c4ccccc4)C(=O)[C@@H]3[C@@](O)(C(=O)OC)C(=O)N2[C@@H]1c1ccccc1 | 0.205 and 0.642
13 | CCC[C@@H]1C[C@@]1(CCC)[C@@H](NC(=O)c1ccc(-c2ccccc2)cc1)c1cccc(Cl)c1 | 0.995 and -0.712
14 | C=CCN(C(=O)C(c1cccs1)N(C(=O)/C=C\C(=O)O)c1ccc(CCO)cc1)C(C)(C)C (stereo not given) | -0.534 and -0.804
15 | C=CCN(Cc1ccccc1)C(=O)C1N(CCCCCCO)C(=O)C2C(C(=O)O)C3C=CC21O3 (stereo not given) | -1.16 and -1.37
16 | COc1ccc(COC(=O)NN=C2C[C@@H](O)[C@@H](O)[C@@H]3[C@@H]4C(=O)N(C(C)(C)C)C(=O)[C@@H]4CC[C@H]23)cc1 | 0.602
17 | O=C1NC(=O)C2C1C=CC(C(O)c1ccc([N+](=O)[O-])cc1)N2Nc1ccc(Cl)cc1Cl (stereo not given) | 0.0888 and 1.29
18 | COC(=O)C1=C(C)N(Cc2ccccc2)C2=C3C(=O)CCC[C@@H]3[C@@](O)(C(=O)OC)C(=O)N2[C@@H]1c1ccccc1 | 0.999 and -0.117
19 | C[N+](C)(C)CCCCNC(=O)[C@H]1C[C@H]2C(=O)N[C@@H](CCCC[N+](C)(C)C)C(=O)N2[C@H]1c1cccc(OCCO)c1 | -0.422 and 1.12
20 | C=CCN(CCCCC)C(=O)C1N(c2ccc(CCO)cc2)C(=O)C2C(C(=O)O)C3C=CC21O3 (stereo not given) | -0.875 and -0.415
21 | CC(C)C(=O)N[C@@H]1CCCN1C(=O)C=Cc1ccccc1 | 0.323
22 | C[C@@H](ON=C1[C@H]2CCn3c(=O)n(-c4ccccc4)c(=O)n3[C@H]2[C@H](O)[C@@H]2O[C@H]12)c1cn([C@H](CO)Cc2ccccc2)nn1 | 0.316
23 | C=CCN1C(=O)[C@]2(O[C@H](CCn3cc(CCO)nn3)[C@@H]([Si](C)(C)c3ccc(OC)cc3)[C@@H]2C)c2cc(N3C(=O)c4cccc5cccc3c45)ccc21 | 1.1 and -0.4
24 | COC(=O)[C@@]1(Cc2ccc(F)cc2)[C@H]2c3cc(C(=O)N4CCCC4)n(Cc4c(CO)[nH]cc(C)c4=O)c3C[C@H]2CN1C(=O)c1ccccc1 | -0.101 and -1.02
25 | C=CCN(CCCCC)C(=O)C1N(c2c(Cl)cccc2CO)C(=O)C2C(C(=O)O)C3C=CC21O3 (stereo not given) | -0.58 and -2.44
26 | C=CCN(C(=O)C1N(c2c(Cl)cccc2CO)C(=O)C2C(C(=O)O)C3C=CC21O3)C(C)(C)C (stereo not given) | -1.67 and -0.997
27 | COC(=O)[C@@]1(Cc2ccc(OC)cc2)[C@H]2c3cc(C(=O)N(C)C)n(Cc4ccc(O)c(OC)c4)c3C[C@H]2CN1C(=O)c1ccccc1 | 0.703 and 0.13
28 | C=CCN(C(=O)C1N(C(C)(C)CO)C(=O)C2C(C(=O)O)C3C=CC21O3)c1ccc(OC)cc1 (stereo not given) | -1.16 and -1.03
29 | C[N+](C)(C)CCCCNC(=O)[C@@H]1C[C@@H]2C(=O)N[C@@H](CCCC[N+](C)(C)C)C(=O)N2[C@@H]1c1cccc(OCCO)c1 | 2.1 and 2.23
30 | CCCC[C@@H]1CN2[C@@H](CC[C@@H](C)[C@@H]2c2ccc(Br)cc2)C(=O)O1 | 0.191 and 0.217

Row | SMILES | composite z-score
31 | CCN1C(=O)[C@H]2[C@H]3[C@H](O)[C@H](O)CC(=NOC)[C@@H]3CC[C@H]2C1=O | -0.604
32 | C=C[C@H](OC)[C@@H](O)c1ccc(OCCO)cc1 | -0.768 and -0.833
33 | COC(=O)C1=C(C)N(Cc2ccccc2)[C@]23O[C@](C(=O)OC)(C(=O)N2[C@@H]1c1ccccc1)[C@@H](c1ccccc1)[C@@H]3C(=O)c1ccccc1 | 0.458 and -0.235
34 | CCOC(=O)[C@@H]1CC=C2CC1C(=O)N1CCC[C@@H]1[C@H]2O[Si](C)(C)C(C)(C)C (stereo not given in full) | -0.323 and -0.427
35 | CCOC(=O)[C@@H]1CC2O[C@]23C[C@@H]1C(=O)N1CCC[C@@H]1[C@H]3O[Si](C)(C)C(C)(C)C (stereo not given in full) | -0.457 and -0.0006
36 | Cc1ccc(S(=O)(=O)OC[C@@H]2CN3[C@@H](CC[C@@H](C)[C@@H]3c3ccc(Br)cc3)C(=O)O2)cc1 | 0.299 and 0.063
37 | COC(=O)C1=C(C)N(Cc2ccccc2)[C@]23O[C@](C(=O)OC)(C(=O)N2[C@@H]1c1ccccc1)[C@H]1C(=O)N(c2ccccc2)C(=O)[C@H]13 | 0.446 and 0.277
38 | CCOC(=O)c1ccc(NC(=O)O[C@H]2[C@H](OC(=O)Nc3ccccc3)[C@H](OC(=O)Nc3ccccc3)[C@@H](OC)O[C@@H]2CO)cc1 | 1.19 and 1.58
39 | C[N+](C)(C)CCCCCCNC(=O)[C@H]1C[C@H]2C(=O)N[C@@H](CCCC[N+](C)(C)C)C(=O)N2[C@H]1c1ccc(O)cc1 | 0.137 and 0.115
40 | Cc1ccc(S(=O)(=O)N[C@@H]2COC(=O)CC=C[C@@H](C)[C@@H]3C=C[C@H](O)[C@@H](COC(=O)CC=C[C@H]2C)O3)cc1 | 1.1 and 0.792
41 | CCCNC(=O)OC[C@H]1O[C@H](CCON=C(C)CCC(=O)OC[C@H]2O[C@H](C#Cc3ccccc3)C=C[C@@H]2Oc2ccc(C)cc2)C=C[C@@H]1Oc1ccc(OC)cc1 | -0.115
42 | C=CCN(CCCC)C(=O)C1N(C(C)(C)CO)C(=O)C2C(C(=O)O)C3C=CC21O3 (stereo not given) | -0.796 and -1.83
43 | C=C[C@@H](C)[C@H](O)c1ccc(O)c2ccccc12 | 0.0628 and -0.136
44 | C=CCN(Cc1ccccc1)C(=O)C1N(C(C)(C)CO)C(=O)C2C(C(=O)O)C3C=CC21O3 (stereo not given) | 2.08 and -1.13
45 | C=CC[C@H](O)c1ccc(OCCO)cc1 | -0.688 and 0.148
46 | C=CCN(C(=O)C(c1cccs1)N(C(=O)/C=C\C(=O)O)c1ccc(CCO)cc1)c1ccc(OC)cc1 (stereo not given) | -0.812 and -1.02
47 | C=CC[C@@H](O)c1ccc(OCCO)cc1 | -0.827 and -0.804
48 | C=CCN(C(=O)C1N(CCCCCCO)C(=O)C2C(C(=O)O)C3C=CC21O3)c1ccc(OC)cc1 (stereo not given) | -0.585 and -0.754
49 | COC(=O)C1=C(C)N(Cc2ccccc2)C2=C(C(=O)c3ccccc3)[C@H](c3ccccc3)[C@@](O)(C(=O)OC)C(=O)N2[C@@H]1c1ccccc1 | -0.16 and 0.0962
50 | Cc1ccc(S(=O)(=O)N[C@H]2COC(=O)[C@@H](C)COC(=O)[C@H](C)NC(=O)CC=C[C@H]2C)cc1 | 1.03
